Consider 20 compounds from PubChem BioAssay.

Unmarked numbers belong to inactive results. For some of these results: Results with a measured potency or affinity are listed apart. The source made the active and inactive calls. Unless noted, how the calls were made is not given here.

As usually defined, the inhibition is the relative decrease from the control value, in per cent.

The nature of test [1]: antimalarial activity against Dd2 strain (AID 2302;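 active means growth inhibition above 50% at the single 2 µM test dose, taken to imply half-maximal potency below 2 µM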;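 further: 0% = DMSO untreated growth and 100% = chloroquine plus artemisinin killed control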). The following applies: P. falciparum Dd2 in RBCs, LDH growth readout, 72 h; at 2 µM; active compounds read high.
The nature of test [2]: HepG2 cytotoxicity, primary screen, cytotoxicity control for P. falciparum antimalarial project, cell-based, ATP luminescence (AID 2303;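 active means inhibition above 50%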;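 further: 0% = DMSO wells and 100% = digitonin-killed cells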). The conditions noted are these: HepG2 viability, 24-48 h, at 10 µM, active compounds read high.
Test [3] addresses L-lactate dehydrogenase (Plasmodium falciparum (isolate CDC / Honduras)) (UniProt Q27743). The test can be described thus: PfLDH activity inhibition – cell lysate, 3D7 strain, counter-screen for P. falciparum growth inhibition project (AID 2304).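 Further: 0% = vehicle and 100% = reference inhibitor.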 The following applies: P. falciparum 3D7 crude extract, LDH APAD/NBT absorbance; at 2 µM; active compounds read high. A general note: The purpose of a counterscreen is to sort out artefacts and off-target activity.

Test [4] is described as follows: inhibition of 3D7 malaria parasite growth – strain 3D7 (AID 2306).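 Further: 0% = DMSO wells and 100% = chloroquine plus artemisinin control wells.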 The conditions noted are these: P. falciparum 3D7 erythrocytic growth, LDH absorbance, 72 h; at 2 µM; active compounds read high.
Test [5] has as its target Calcium-dependent protein kinase 1 (Plasmodium falciparum (isolate 3D7)) (UniProt P62344). The test can be described thus: PfCDPK1 kinase inhibitors, biochemical, TCAMS library (AID 1159585; cut-off not given, nearly all actives have IC50 up to about 0.98 µM;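 further: inhibitors leave more ATP so luminescence rises with inhibition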). The conditions noted are these: recombinant PfCDPK1, Kinase-Glo ATP depletion luminescence. A general note: In Kinase-Glo more light means more ATP remaining.
Test [6] addresses Plasmodium falciparum protein kinase 6 (PK6, PF3D7_1337100) (UniProt Q8IDW1). In words: PfPK6 kinase inhibitors, biochemical, TCAMS library (AID 1159586). The conditions noted are these: recombinant PfPK6, Kinase-Glo ATP depletion luminescence.
For test [7], the target named is Protein kinase 7 (PK7), Plasmodium falciparum 3D7 (PF3D7_0213400) (UniProt Q7YTF7). In words: inhibition of Plasmodium PK7 catalytic activity – biochemical, TCAMS antimalarial set, Kinase-Glo luminescence (AID 1159587). The following applies: recombinant PfPK7, Kinase-Glo ATP depletion luminescence.
Protein kinase 7 (PK7), Plasmodium falciparum 3D7 (PF3D7_0213400), sequence (Q7YTF7 1-343): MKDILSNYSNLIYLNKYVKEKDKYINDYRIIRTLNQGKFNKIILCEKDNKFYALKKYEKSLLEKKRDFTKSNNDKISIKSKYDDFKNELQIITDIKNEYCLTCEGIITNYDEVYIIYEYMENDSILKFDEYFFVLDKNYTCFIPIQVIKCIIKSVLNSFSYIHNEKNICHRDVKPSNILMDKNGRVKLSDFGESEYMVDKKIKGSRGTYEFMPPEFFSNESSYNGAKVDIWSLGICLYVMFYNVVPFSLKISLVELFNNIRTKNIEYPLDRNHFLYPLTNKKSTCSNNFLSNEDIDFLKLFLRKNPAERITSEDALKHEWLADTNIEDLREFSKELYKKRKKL
For test [8], the target named is Calcium-dependent protein kinase 4 (Plasmodium falciparum (isolate 3D7)) (UniProt Q8IBS5). In words: PfCDPK4 kinase inhibitors, biochemical, TCAMS library (AID 1159588; cut-off not given, nearly all actives have IC50 up to about 0.91 µM). The conditions noted are these: recombinant PfCDPK4, Kinase-Glo ATP depletion luminescence.
Calcium-dependent protein kinase 4 (Plasmodium falciparum (isolate 3D7)), sequence (Q8IBS5 whole entry, looked up): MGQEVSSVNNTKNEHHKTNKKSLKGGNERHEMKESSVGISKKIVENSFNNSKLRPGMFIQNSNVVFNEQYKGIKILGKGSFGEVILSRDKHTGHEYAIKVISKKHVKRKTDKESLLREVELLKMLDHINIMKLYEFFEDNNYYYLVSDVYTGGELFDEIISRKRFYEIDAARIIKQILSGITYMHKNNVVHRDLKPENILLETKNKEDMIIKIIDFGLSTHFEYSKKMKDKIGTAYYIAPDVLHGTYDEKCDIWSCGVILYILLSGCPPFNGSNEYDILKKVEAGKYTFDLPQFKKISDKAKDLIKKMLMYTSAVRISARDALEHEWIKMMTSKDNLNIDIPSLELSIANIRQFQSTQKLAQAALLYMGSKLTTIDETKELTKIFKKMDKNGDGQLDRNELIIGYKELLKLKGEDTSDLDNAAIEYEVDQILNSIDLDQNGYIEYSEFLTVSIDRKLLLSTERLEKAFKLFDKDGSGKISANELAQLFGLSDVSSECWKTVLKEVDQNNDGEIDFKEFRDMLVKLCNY

L-lactate dehydrogenase (Plasmodium falciparum (isolate CDC / Honduras)), sequence (Q27743 whole entry, looked up): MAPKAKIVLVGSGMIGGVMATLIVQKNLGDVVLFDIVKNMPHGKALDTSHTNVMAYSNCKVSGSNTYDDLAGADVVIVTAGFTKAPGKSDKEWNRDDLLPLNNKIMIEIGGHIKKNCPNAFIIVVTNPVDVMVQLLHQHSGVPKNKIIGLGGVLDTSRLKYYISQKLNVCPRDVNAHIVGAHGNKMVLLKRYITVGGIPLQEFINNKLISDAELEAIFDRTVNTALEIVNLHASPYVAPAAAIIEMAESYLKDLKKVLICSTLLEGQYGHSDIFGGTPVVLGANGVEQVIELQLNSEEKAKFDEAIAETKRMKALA
Plasmodium falciparum protein kinase 6 (PK6, PF3D7_1337100), sequence (Q8IDW1 1-305): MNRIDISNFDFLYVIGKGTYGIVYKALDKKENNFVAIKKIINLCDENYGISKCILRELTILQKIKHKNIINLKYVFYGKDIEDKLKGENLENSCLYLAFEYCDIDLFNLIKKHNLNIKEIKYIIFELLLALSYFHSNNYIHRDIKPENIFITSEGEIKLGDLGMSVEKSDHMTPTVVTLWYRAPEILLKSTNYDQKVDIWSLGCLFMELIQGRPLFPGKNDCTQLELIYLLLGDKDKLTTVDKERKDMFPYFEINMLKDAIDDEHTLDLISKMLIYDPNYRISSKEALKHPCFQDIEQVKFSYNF
Calcium-dependent protein kinase 1 (Plasmodium falciparum (isolate 3D7)), sequence (P62344 whole entry, looked up): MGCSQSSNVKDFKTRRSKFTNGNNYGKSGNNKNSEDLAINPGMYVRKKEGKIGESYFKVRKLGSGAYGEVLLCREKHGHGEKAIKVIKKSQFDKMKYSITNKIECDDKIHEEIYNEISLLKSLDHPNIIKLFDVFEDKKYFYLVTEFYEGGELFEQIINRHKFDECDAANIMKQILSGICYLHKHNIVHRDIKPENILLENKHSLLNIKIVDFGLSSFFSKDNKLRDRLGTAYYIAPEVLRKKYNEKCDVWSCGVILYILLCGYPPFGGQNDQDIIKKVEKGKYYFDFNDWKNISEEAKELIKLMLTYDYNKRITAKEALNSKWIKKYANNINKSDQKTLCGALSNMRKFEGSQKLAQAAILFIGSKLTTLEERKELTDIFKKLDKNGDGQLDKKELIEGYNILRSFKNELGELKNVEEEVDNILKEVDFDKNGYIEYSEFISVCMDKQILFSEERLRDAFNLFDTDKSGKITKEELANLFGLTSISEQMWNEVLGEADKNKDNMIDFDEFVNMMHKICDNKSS

For the compound `CC(C)N(Cc1ccccc1)C(=O)CN1C(=O)COc2ccc(S(=O)(=O)N3CCCCCC3)cc21`, the growth inhibition in test [1] and in test [4] was 99% (active) in each case. Besides, the values for the inhibition in test [2] and in test [3] were -11% and -3%, respectively. In addition, the result in test [5], in test [6], in test [7] and in test [8] was inactive.
As to `Cc1cc(OCCCN2CCC(NS(=O)(=O)c3ccc(Cl)c(Cl)c3)C2)c2ccccc2n1` (stereo not given), the results for the growth inhibition in test [1] and in test [4] were 37% and 87% (active), respectively. Besides, the inhibition was 28% in test [2] and 1% in test [3]. Besides, the result in test [5], in test [6], in test [7] and in test [8] was inactive.
Consider `COc1ccc(CN2CCC2=O)c(OC)c1`, for which the growth inhibition in test [1] was 96% (active); in test [4], 98% (active). Further, the inhibition in test [2] is 0%; in test [3], -6%. Further, the result in test [5], in test [6], in test [7] and in test [8] was inactive.
With `Cc1cc(F)ccc1[C@H]1CNCCN1C(=O)N(C)[C@@H](C)c1cc(C(F)(F)F)cc(C(F)(F)F)c1`, the growth inhibition in test [1] is 99% (active); in test [4], 100% (active). In addition, the inhibition is 20% in test [2] and 1% in test [3]. The result in test [5], in test [6], in test [7] and in test [8] was inactive.
Turning to `Cn1cncc1C(=O)Nc1cccc(-c2cccc(-c3nc4ccccc4[nH]3)c2)c1`, the results for the growth inhibition in test [1] and in test [4] were 35% and 102% (active), respectively. Besides, the results for the inhibition in test [2] and in test [3] were 9% and 3%, respectively. Also, the outcome in test [5], in test [6], in test [7] and in test [8] was inactive.
In the case of `Cc1ccc(NC(=O)c2ccc3ncccc3c2)cc1OC1CCN(Cc2ccco2)C1` (stereo not given), the growth inhibition was 42% in test [1] and 86% (active) in test [4]. Further, the values for the inhibition in test [2] and in test [3] were 9% and 2%, respectively. In addition, the result in test [5], in test [6], in test [7] and in test [8] was inactive.
For the compound `CCn1cc2c3c(cc(C(=O)N[C@@H](Cc4ccccc4)[C@H](O)CNC4CCOCC4)cc31)N(C)S(=O)(=O)CC2`, the growth inhibition in test [1] and in test [4] was 98% (active) each time. The inhibition was -10% in test [2] and 0% in test [3]. The result in test [5], in test [6], in test [7] and in test [8] was inactive.
For `Cc1cccc(OCC(=O)Nc2cccc(NC(=O)COc3cccc(C)c3)n2)c1`, the growth inhibition was 30% in test [1] and 98% (active) in test [4]. For the same compound, the inhibition was -3% in test [2] and 0% in test [3]. In addition, the result in test [5], in test [6], in test [7] and in test [8] was inactive.
For the compound `Cc1ccc(CN2CCCN(Cc3cccc(NC(=O)c4cc5ccccc5s4)c3)CC2)cc1`, the results for the growth inhibition in test [1] and in test [4] were 28% and 87% (active), respectively. For the same compound, the inhibition is 32% in test [2] and -3% in test [3]. Besides, the outcome in test [5], in test [6], in test [7] and in test [8] was inactive.
Turning to `Cc1noc(NC(=O)c2sc3ccccc3c2O)c1C`, the growth inhibition is 50% (active) in test [1] and 90% (active) in test [4]. For the same compound, the inhibition is -12% in test [2] and 0% in test [3]. Moreover, the result in test [5], in test [6], in test [7] and in test [8] was inactive.
`NCc1ccc(CNCc2cccc(-c3ccc(-c4nc5ccccc5[nH]4)cc3)c2)cc1`: the growth inhibition in test [1] was 58% (active); in test [4], 100% (active). The inhibition in test [2] is 10%; in test [3], -8%. In addition, the outcome in test [5], in test [6], in test [7] and in test [8] was inactive.
In the case of `COc1ccc2nccc(N3CCC(CCNCc4cc5c(cn4)OCCO5)CC3)c2n1`, the growth inhibition was 101% (active) in test [1] and 100% (active) in test [4]. For the same compound, the inhibition in test [2] was 18%; in test [3], 7%. In addition, the result in test [5], in test [6], in test [7] and in test [8] was inactive.
On to `Cc1cc(NN=Cc2cccc([N+](=O)[O-])c2)c2cc(F)ccc2n1`, for which the growth inhibition is 99% (active) in test [1] and 102% (active) in test [4]. Further, the results for the inhibition in test [2] and in test [3] were 3% and -5%, respectively. The outcome in test [5], in test [6], in test [7] and in test [8] was inactive.
`Cc1cccc2[nH]c(-c3cccc(-c4ccc(NC(=O)COc5ccccc5C(N)=O)cc4)c3)nc12`: the values for the growth inhibition in test [1] and in test [4] were 47% and 101% (active), respectively. Further, the inhibition in test [2] was 18%; in test [3] it was -8%. For the same compound, the result in test [5], in test [6], in test [7] and in test [8] was inactive.
As to `Cc1cc(F)ccc1[C@H]1CNCCN1C(=O)N(C)C(C)(C)c1cc(C(F)(F)F)cc(C(F)(F)F)c1`, the growth inhibition in test [1] is 100% (active); in test [4] it was 101% (active). Also, the figures for the inhibition in test [2] and in test [3] were 24% and -4%, respectively. Further, the outcome in test [5], in test [6], in test [7] and in test [8] was inactive.
Turning to `O=[N+]([O-])c1cccc(CNC2CCN(Cc3ccc(Cl)c(Cl)c3)CC2)c1`, the growth inhibition in test [1] is 71% (active); in test [4], 100% (active). The inhibition is 5% in test [2] and 3% in test [3]. Besides, the outcome in test [5], in test [6], in test [7] and in test [8] was inactive.
`Cc1cc(NC(=O)Nc2cccc(Cl)c2Cl)c2ccccc2n1`: the results for the growth inhibition in test [1] and in test [4] were 25% and 96% (active), respectively. The inhibition was -5% in test [2] and 1% in test [3]. Besides, the result in test [5], in test [6], in test [7] and in test [8] was inactive.
Consider `O=C(Cc1cccs1)NCC(c1ccccc1Cl)c1c[nH]c2ccccc12` (stereo not given), for which the growth inhibition in test [1] was 56% (active); in test [4], 91% (active). Also, the figures for the inhibition in test [2] and in test [3] were 12% and 1%, respectively. The outcome in test [5], in test [6], in test [7] and in test [8] was inactive.
Turning to `c1ccc(-c2cc(NCc3cccc4ccccc34)c3[nH]ncc3n2)cc1`, the growth inhibition was 5% in test [1] and 93% (active) in test [4]. The figures for the inhibition in test [2] and in test [3] were 7% and -8%, respectively. Besides, the outcome in test [5], in test [6], in test [7] and in test [8] was inactive.
On to `Nc1nc2cccc3ccc4cccc1c4c32`, for which the values for the growth inhibition in test [1] and in test [4] were 69% (active) and 101% (active), respectively. The figures for the inhibition in test [2] and in test [3] were 26% and -1%, respectively. Further, the outcome in test [5], in test [6], in test [7] and in test [8] was inactive.
